Experiment [1] concerns the target Nucleoli Translocation, AR (gene 367) (UniProt P10275). In words: UPITT_HCI_U2OS_AR_TIF2_Nucleoli_Antagonist: University of Pittsburgh U2OS Androgen Receptor-Transcriptional Intermediary Factor 2 (AR-TIF2) Antagonism High Content Imaging Assay for Nucleoli Translocation (AID 2283997; active = hit-call score of the fitted dose curve at least 0.9, where 1 is the maximum). The procedure, abridged: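 An antagonist-mode imaging screen: engineered U2OS (AR-RFP, TIF2-GFP) exposed to 20 uM compound, 0.2% DMSO. Activity reflects nucleolar red fluorescence change relative to DHT baseline.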

In experiment [2] the target is Ratio of Nucleoli Translocation and Cytoplasm, AR (gene 367) (UniProt P10275). In words: UPITT_HCI_U2OS_AR_TIF2_Nucleoli_Cytoplasm_Ratio_Antagonist: University of Pittsburgh U2OS Androgen Receptor-Transcriptional Intermediary Factor 2 (AR-TIF2) Antagonism High Content Imaging Assay for Ratio of Nucleoli Translocation and Cytoplasm (AID 2283999; active = hit-call score of the fitted dose curve at least 0.9, where 1 is the maximum;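 note: antagonists lower the DHT-driven ratio of nucleolar to cytoplasmic red signal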). The procedure, abridged:
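This antagonist-mode endpoint tracks AR-RFP localisation, the nucleolus-to-cytoplasm intensity ratio, in TIF2-GFP-coexpressing U2OS cells. DMSO stays at or below 0.5%; testing spans 20 uM single-dose and 0.195–50 uM series, with DHT setting the activity baseline.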

For experiment [3] the target is unchanged. In words: UPITT_HCI_U2OS_AR_TIF2_Nucleoli_Cytoplasm_Ratio_Agonist: University of Pittsburgh U2OS Androgen Receptor-Transcriptional Intermediary Factor 2 (AR-TIF2) Agonism High Content Imaging Assay for Ratio of Nucleoli Translocation and Cytoplasm (AID 2284000; active = hit-call score of the fitted dose curve at least 0.9, where 1 is the maximum;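 note: hits raise the red nucleolar to cytoplasm ratio above vehicle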). In a few lines:
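Primary screen at 20 uM final (0.2% DMSO), then triplicate confirmation and dose-response from 0.195 to 50 uM final (0.5% DMSO). Cells: U2OS with AR-RFP and TIF2-GFP. Endpoint is the nucleoli/cytoplasm red-fluorescence ratio, gain-of-signal vs DMSO.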

Experiment [4] in a line: CCTE_Harrill_HTTr_Viability_MCF7: CCTE's 6-hour Cell Viability Assessment for the High-Throughput Transcriptomics (HTTr) Platform, in MCF-7 cells cultured in DMEM + 10% fetal bovine serum, Harrill Lab (AID 2284010). In a few lines: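 Eight-point concentration series, six-hour exposure. Propidium iodide exclusion imaged to assess membrane integrity as a cytotoxicity readout; bidirectional fitting was done with DMSO as negative control and activity baseline.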

Experiment [5] can be described thus: CCTE_Harrill_HTTr_Apoptosis_MCF7: CCTE's 6-hour Apoptosis Assessment for the High-Throughput Transcriptomics (HTTr) Platform, in MCF-7 cells cultured in DMEM + 10% fetal bovine serum, Harrill Lab (AID 2284011). The procedure, abridged:
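MCF-7 cells in DMEM + 10% fetal bovine serum were exposed to chemicals for 6 hours over an eight-point dilution series. Caspase-3/7 activation was imaged by high content imaging with CellEvent Caspase 3/7 Green; bidirectional fitting used DMSO as baseline.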

Experiment [6] can be described thus: CCTE_Harrill_HTTr_CellCount_MCF7: CCTE's Cell Proliferation Assessment for the High-Throughput Transcriptomics (HTTr) Platform, Harrill Lab (AID 2284012; active = hit-call score of the fitted dose curve at least 0.9, where 1 is the maximum;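 note: count of Hoechst-stained nuclei per well by high-content imaging in MCF-7 cells; cells exposed to compound for six hours; intended direction is loss of nuclei count meaning fewer cells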). In a few lines:
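For this full-screen endpoint, MCF-7 cultures received eight compound dilutions for six hours. Well nuclei counts from Hoechst imaging were analyzed relative to DMSO.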

The nature of experiment [7]: CCTE_Harrill_HTTr_Viability_PRF_DMEM_24hr: (Pilot) CCTE's 24-hour Cell Viability Assessment for the High-Throughput Transcriptomics (HTTr) Platform, in MCF-7 cells cultured in phenol red-free DMEM + 10% charcoal-stripped fetal bovine serum, Harrill Lab (AID 2283980). In a few lines:
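Propidium iodide exclusion imaged at 24 h after dosing scores viability; cells were MCF-7 grown in phenol red-free DMEM plus 10% charcoal-stripped serum, tested in eight concentrations, fitted in both directions against DMSO.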

A short description of experiment [8]: CCTE_Harrill_HTTr_Apoptosis_DMEM_6hr: (Pilot) CCTE's 6-hour Apoptosis Assessment for the High-Throughput Transcriptomics (HTTr) Platform, in MCF-7 cells cultured in DMEM + 10% fetal bovine serum, Harrill Lab (AID 2283981). The procedure, abridged:
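MCF-7 cells grown in DMEM + 10% FBS were exposed for 6 hours to an eight-point dilution series. CellEvent Caspase 3/7 Green signal was imaged; activity fitted bidirectionally against DMSO.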

Experiment [9] in a line: CCTE_Harrill_HTTr_Apoptosis_DMEM_12hr: (Pilot) CCTE's 12-hour Apoptosis Assessment for the High-Throughput Transcriptomics (HTTr) Platform, in MCF-7 cells cultured in DMEM + 10% fetal bovine serum, Harrill Lab (AID 2283982). The procedure, abridged: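 Caspase-3/7 activity was measured by high-content imaging (CellEvent Caspase 3/7 Green) after a 12-hour exposure of MCF-7 cells grown in DMEM with 10% FBS. Eight-point concentration series, fitted bidirectionally against vehicle.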

Experiment [10] in a line: CCTE_Harrill_HTTr_Apoptosis_DMEM_24hr: (Pilot) CCTE's 24-hour Apoptosis Assessment for the High-Throughput Transcriptomics (HTTr) Platform, in MCF-7 cells cultured in DMEM + 10% fetal bovine serum, Harrill Lab (AID 2283983). The procedure, abridged: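 Caspase-3/7 activity read by high-content imaging (CellEvent Green reagent) 24 h after dosing. MCF-7 cells grown in DMEM with 10% FBS received an eight-point concentration series; fits were bidirectional versus DMSO.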

Experiment [11] can be described thus: CCTE_Harrill_HTTr_Apoptosis_PRF_DMEM_6hr: (Pilot) CCTE's 6-hour Apoptosis Assessment for the High-Throughput Transcriptomics (HTTr) Platform, in MCF-7 cells cultured phenol red-free DMEM + 10% charcoal-stripped fetal bovine serum, Harrill Lab (AID 2283984). The procedure, abridged: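 Caspase-3/7 activity (CellEvent Green) read by high-content imaging 6 h after dosing, eight concentrations. Cells: MCF-7, phenol red-free DMEM with 10% charcoal-stripped serum. Curves fit both directions against DMSO.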

A short description of experiment [12]: CCTE_Harrill_HTTr_Apoptosis_PRF_DMEM_24hr: (Pilot) CCTE's 24-hour Apoptosis Assessment for the High-Throughput Transcriptomics (HTTr) Platform, in MCF-7 cells cultured in phenol red-free DMEM + 10% charcoal-stripped fetal bovine serum, Harrill Lab (AID 2283986). In a few lines: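 Eight concentrations tested for 24 h on MCF-7 grown in charcoal-stripped serum, phenol red-free DMEM. High content imaging of CellEvent Caspase 3/7 Green signal gives apoptosis read-out, fitted both ways relative to DMSO.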

Experiment [13] in a line: CCTE_Simmons_MITO_basal_resp_rate: CCTE's HepG2 Seahorse XF Respirometric Screening Assay at Basal Respiratory State, Simmons Lab (AID 2284001). To be noted: actives raise or lower the signal. In a few lines:
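Readout is oxygen consumption rate after test compound injection, measured by Seahorse XF in HepG2 cells. Seven concentrations from 125 nM up to 100 uM final are tested, and activity in either direction is fitted against DMSO.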

Experiment [14] is described as follows: CCTE_Simmons_MITO_max_resp_rate: CCTE's HepG2 Seahorse XF Respirometric Screening Assay at Maximal Respiratory State [uncoupled], Simmons Lab (AID 2284002). Conditions: actives raise or lower the signal. The procedure, abridged:
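HepG2 oxygen consumption was read on a Seahorse XF96 after FCCP uncoupler injection, following test compound injection; 7 concentrations, 125 nM–100 uM final, three biological replicates. Bidirectional fitting against DMSO vehicle baseline.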

Experiment [15] relates to DIO1 (gene 1733). In words: CCTE_GLTED_hDIO1: CCTE's human Deiodinase 1 (DIO1) Inhibition Assay, Great Lakes Toxicology and Ecology Division (GLTED) Lab (AID 2283987; active = hit-call score of the fitted dose curve at least 0.9, where 1 is the maximum;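 note: isolated human DIO1 enzyme in a cell-free setup rather than cells; enzyme activity read as free iodide liberated from substrate via Sandell-Kolthoff colorimetry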). The procedure, abridged:
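Cell-free human DIO1 enzyme was incubated with test chemical for 3 h, and iodide released from substrate was measured by Sandell-Kolthoff absorbance. Loss of signal versus DMSO baseline indicated inhibition; plates were run in triplicate.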

The nature of experiment [16]: CCTE_Shafer_MEA_acute_spike_number: CCTE's Neural Acute Assay for Total Number of Spikes, Shafer Lab (AID 2284008).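 Note: curve fitted for decrease in spike count so AC50 reflects inhibitors.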 In a few lines:
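Primary rat cortical neurons on 16-electrode MEA wells; on DIV 13 or 15, 40-min baseline then 40-min recording with compound (0.03-40 uM) at 37 C. Spikes detected at 8x rms noise; percent change versus baseline, DMSO as negative control.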

Experiment [17] can be described thus: CCTE_Shafer_MEA_acute_firing_rate_mean: CCTE's Neural Acute Assay for Mean Firing Rate, Shafer Lab (AID 2284009).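 Note: analyzed for loss of signal so actives lower firing rate relative to DMSO.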 The procedure, abridged: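 Spontaneous spiking of primary rat cortical networks, DIV 13/15, 37 C. Compound 0.03-40 uM, n ≥3 wells; 40 min baseline vs 40 min treated. Endpoint fitted in loss-of-signal direction against DMSO.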
The nature of experiment [18]: CCTE_Shafer_MEA_acute_burst_number: CCTE's Neural Acute Assay for Single-Electrode Bursts, Shafer Lab (AID 2284013). In a few lines: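 Burst totals were derived with adaptive spike detection (8x rms threshold) on filtered signals from rat cortical cultures; change relative to pre-treatment baseline after 40-min compound exposure (0.03-40 uM) was fitted in the negative direction against DMSO.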

Experiment [19] in a line: CCTE_Simmons_MITO_inhib_resp_rate: CCTE's HepG2 Seahorse XF Respirometric Screening Assay at Inhibited Respiratory State [full ETC block], Simmons Lab (AID 2284006). Conditions: actives raise or lower the signal. The procedure, abridged:
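Test chemicals at seven final concentrations (125 nM–100 uM) in three biological replicates, with DMSO as vehicle. HepG2 oxygen consumption was then tracked on a Seahorse XF96 for 72 min through FCCP and rotenone/antimycin A phases, with the inhibited-phase rate as the endpoint.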

Experiment [20] is described as follows: CCTE_Simmons_MITO_viability: CellTiter-Glo Viability Assessment for CCTE's HepG2 Seahorse XF Respirometric Screening Assay [post-hoc], Simmons Lab (AID 2284007; active = hit-call score of the fitted dose curve at least 0.9, where 1 is the maximum). In a few lines:
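Post-hoc viability check on the HepG2 respirometry plates: luciferase-based ATP signal measured once, after 90 min compound exposure spanning 125 nM–100 uM final. Activity was referenced to DMSO as baseline.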

Structures are written as SMILES. Records with an inconclusive call do not appear. Active and inactive are the calls of the source. Rule for the calls, unless noted: active = hit-call score of the fitted dose curve at least 0.9, where 1 is the maximum; inactive = score below 0.9.

Ratio of Nucleoli Translocation and Cytoplasm, AR (gene 367), sequence (P10275 whole entry, looked up): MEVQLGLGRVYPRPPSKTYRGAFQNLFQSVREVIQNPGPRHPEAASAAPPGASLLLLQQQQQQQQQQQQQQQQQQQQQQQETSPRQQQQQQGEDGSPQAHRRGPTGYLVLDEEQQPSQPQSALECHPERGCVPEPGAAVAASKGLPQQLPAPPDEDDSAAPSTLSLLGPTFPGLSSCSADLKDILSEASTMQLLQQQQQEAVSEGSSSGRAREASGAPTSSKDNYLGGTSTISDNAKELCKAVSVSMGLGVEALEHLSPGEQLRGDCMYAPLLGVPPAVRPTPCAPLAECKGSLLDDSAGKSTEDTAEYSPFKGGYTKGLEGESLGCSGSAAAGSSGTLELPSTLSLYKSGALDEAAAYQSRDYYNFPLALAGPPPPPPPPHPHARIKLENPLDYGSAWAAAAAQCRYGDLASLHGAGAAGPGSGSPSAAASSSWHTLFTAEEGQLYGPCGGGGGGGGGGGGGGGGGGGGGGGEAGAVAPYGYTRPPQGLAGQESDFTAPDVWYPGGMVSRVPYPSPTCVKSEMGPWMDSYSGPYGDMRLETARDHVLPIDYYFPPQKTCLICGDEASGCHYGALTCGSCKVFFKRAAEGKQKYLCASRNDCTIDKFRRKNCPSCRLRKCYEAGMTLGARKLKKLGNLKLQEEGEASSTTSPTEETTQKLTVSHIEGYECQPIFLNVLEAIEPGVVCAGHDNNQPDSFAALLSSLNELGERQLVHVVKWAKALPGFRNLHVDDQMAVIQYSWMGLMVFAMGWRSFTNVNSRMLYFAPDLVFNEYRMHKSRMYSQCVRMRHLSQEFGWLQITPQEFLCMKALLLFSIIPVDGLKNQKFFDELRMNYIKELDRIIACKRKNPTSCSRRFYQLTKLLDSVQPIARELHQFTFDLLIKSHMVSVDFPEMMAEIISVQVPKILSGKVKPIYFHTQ
Nucleoli Translocation, AR (gene 367), sequence (P10275 whole entry, looked up): as above

`C#CC(O)C(CC)CCCC` (stereo unspecified): the AC50 is 22.5 µM (active) in [1] and 14.8 µM (active) in [2]. For the same compound, the outcome in experiment [3], in experiment [4], in [5] and in [6] was inactive.

As to `Nc1nc(Cl)nc2c1ncn2[C@H]1C[C@H](O)[C@@H](CO)O1`, the result in experiment [7], in experiment [8], in experiment [9], in experiment [10], in experiment [11] and in experiment [12] was inactive. Besides, the result in experiment [4], in experiment [5] and in [6] was inactive.

On to `CC(C)OC(=O)C(C)(C)Oc1ccc(C(=O)c2ccc(Cl)cc2)cc1`, for which the result in experiment [7], in experiment [8], in [9], in experiment [10], in experiment [11] and in [12] was inactive. The result in [1], in experiment [2], in experiment [4], in experiment [5] and in experiment [6] was inactive. Further, the results for the AC50 in [13] and in experiment [14] were 30.5 µM (active) and 37.2 µM (active), respectively.

Turning to `O=C(NS(=O)(=O)/C=C/c1cccs1)c1ccc(F)cc1Br`, the compound was classed as inactive in experiment [1], in experiment [3], in experiment [4] and in experiment [5].

In the case of `Cc1ccc(-c2cc(C(F)(F)F)nn2-c2ccc(S(N)(=O)=O)cc2)cc1`, the AC50 in experiment [15] was 170 µM (active); in [1], 26.6 µM (active); in experiment [16] it was 6.27 µM (active); in experiment [17] it was 6.27 µM (active); in experiment [18] it was 6.46 µM (active). The result in experiment [2], in experiment [3], in experiment [4], in experiment [5] and in [6] was inactive.

On to `COC(=O)[C@H]1[C@H]2C[C@@H]3c4[nH]c5cc(OC)ccc5c4CCN3C[C@H]2C[C@@H](OC(=O)c2cc(OC)c(OC)c(OC)c2)[C@@H]1OC`, for which the outcome in experiment [8], in [9], in experiment [11], in experiment [4], in [5] and in experiment [6] was inactive. Further, the AC50 was 46.2 µM (active) in experiment [10]; 58.3 µM (active) in experiment [12]; 1.03 µM (active) in [16]; 1.04 µM (active) in [17]; 0.82 µM (active) in [18].

On to `Cc1ccc(C(C)(C)C)c(O)c1`, for which the AC50 in experiment [13] is 44.6 µM (active); in experiment [16] it was 10.3 µM (active). For the same compound, the result in experiment [14], in experiment [19], in experiment [20], in experiment [17], in experiment [4] and in experiment [5] was inactive. In addition, the outcome in experiment [6] and in [18] was inactive.

As to `CCCCCCC(C=O)=Cc1ccccc1`, the compound was called inactive in experiment [13], in [14], in experiment [19], in [20], in experiment [4] and in [5]. The result in [6] was inactive.

With `O=C1CCCCC1`, the result in experiment [1], in experiment [3], in experiment [4], in experiment [5] and in [6] was inactive.

For `O=Cc1ccccc1C=O`, the concentration at half-maximal activity (AC50) in experiment [15] was 49.3 µM (active). Besides, the compound was classed as inactive in experiment [1], in [2], in experiment [4], in experiment [5] and in experiment [6].

A word on the AC50: it is the concentration giving half of the maximal activity seen.

The values are drawn from PubChem BioAssay (EPA / NIEHS).
